Source: PubChem BioAssay
USP17 inh – inhibitors of human USP17 deubiquitinase; Ubiquitin carboxyl-terminal hydrolase 17-like protein 5 (Homo sapiens), A8MUK1; purified USP17, Ub-rhodamine cleavage fluorescence, 3 h; inhibition, % at 50 µM; 6.5% of 47,000 active
USP8 inh – inhibitors of human USP8 deubiquitinase. Ubiquitin carboxyl-terminal hydrolase 8 (Homo sapiens), P40818. purified USP8, Ub-rhodamine cleavage fluorescence, 30 min. inhibition, % at 20 µM. 4.2% of 47,000 active
USP30 inh – inhibitors of human USP30 deubiquitinase; purified USP30, Ub-rhodamine cleavage fluorescence; inhibition, % at 25 µM; 5.3% of 47,000 active; AID 1645860, 2021
Target sequence (Q70CQ3 whole entry, looked up): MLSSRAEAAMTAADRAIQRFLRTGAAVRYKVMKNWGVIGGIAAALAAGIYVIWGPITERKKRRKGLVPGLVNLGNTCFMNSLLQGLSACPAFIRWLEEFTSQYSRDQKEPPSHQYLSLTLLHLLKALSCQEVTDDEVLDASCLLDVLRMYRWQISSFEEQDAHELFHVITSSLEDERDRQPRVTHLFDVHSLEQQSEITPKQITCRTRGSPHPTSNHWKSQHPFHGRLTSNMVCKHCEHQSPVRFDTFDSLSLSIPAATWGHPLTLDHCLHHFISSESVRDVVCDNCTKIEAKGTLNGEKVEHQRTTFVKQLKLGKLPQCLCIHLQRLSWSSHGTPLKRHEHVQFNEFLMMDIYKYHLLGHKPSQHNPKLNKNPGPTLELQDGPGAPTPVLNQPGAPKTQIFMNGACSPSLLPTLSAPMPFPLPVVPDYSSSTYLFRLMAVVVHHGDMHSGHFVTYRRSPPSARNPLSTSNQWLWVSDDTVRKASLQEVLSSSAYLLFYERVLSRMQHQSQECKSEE
* hit, by the source's call; / = not tested or not shown. Hits are enriched below; roughly 12% of the tested compounds scored in any of these assays. No stated cut-off is given here; in the data, active means inhibition above about 30%; inactive means the rest.

SMILES | USP17 inh | USP8 inh | USP30 inh
COc1cccc(N2CCN(C(=O)CCNS(=O)(=O)c3ccc4c(c3)CCC(=O)N4)CC2)c1 | 58.1* | 9.7 | -0.6
O=C1CNc2ccc(C(=O)NCCC3=CCCCC3)cc2N1 | -33.4 | -48.3 | /
COc1ccc(CCNC(=O)C(=O)NCc2ccc(Cl)cc2)cc1OC | 40.9* | -9.0 | 24.5
Cc1ccn2cc(C(=O)NCc3ccc4c(c3)OCO4)nc2c1 | 6.9 | -0.9 | 12.0
COc1ccc2c(c1)CCc1c-2n[nH]c1C(=O)N1CCN(c2ncccn2)CC1 | 0.1 | -29.7 | -1.1
CCNC(=O)c1ccc(N2CCNCC2)c(NS(=O)(=O)c2cc(C)c(C)cc2C)c1 | 5.5 | 46.2* | 9.6
Cc1cc(OCC(=O)Nc2cccc(C#N)c2)nc(N2CCCC(C)C2)n1 (configuration not stated) | 3.9 | 3.5 | 0.0
CCCN(C(=O)c1sc2nc3n(c(=O)c2c1C)CCCCC3)c1ccc(C(C)C)cc1 | 10.8 | -197.8 | 16.3
O=C(Nc1cnc(-c2ccccc2)nc1)C1CC1 | 10.4 | 24.3 | 2.0
Cc1ccc(NC(=O)Cn2cccc2-c2nnc(C3CC3)o2)c(C)c1 | 0.9 | -0.5 | 34.1*
Cc1nc(Nc2ccc(Cl)cn2)sc1C(=O)NCCN1CCOCC1 | 1.7 | 2.4 | 21.2
Cc1c(S(=O)(=O)NCCc2ccccc2)cc(C(=O)N2CCCCC2)n1C | 10.5 | 25.7 | 24.2
O=C(NCCc1nc2ccccc2n1CCOc1ccccc1Cl)C1CCCCC1 | 64.1* | 83.1* | 55.4*
O=C(/C=C/c1ccc(F)cc1)N1CCc2ccccc2C1 | 61.8* | 87.5* | 1.4
CC(=O)NCC(=O)N1CCN(c2nc(-c3cccnc3)nc3ccccc23)CC1 | -18.5 | -57.4 | -18.6
O=C(O)c1ccccc1Cc1nc2scc(-c3ccccc3)c2c(=O)[nH]1 | 14.3 | 30.6* | 7.2
COc1ccc(-n2nnnc2CN2CCN(S(=O)(=O)c3ccc(Cl)cc3)CC2)cc1 | 40.2* | 16.2 | 47.1*
CCOc1ccc(-c2cc(C(=O)N3CCN(c4cccc(C(F)(F)F)c4)CC3)[nH]n2)cc1 | 0.6 | 2.3 | -8.5
CC(C)Cc1nc2sc3c(SCc4ccc(Br)cc4)ncnc3c2c2c1COC(C)(C)C2 | -0.6 | 3.0 | -1.6
CCOc1cccc(CNC(=O)C2c3ccccc3CC(=O)N2CC)c1 (configuration not stated) | 26.6 | 55.3* | 2.0
CCc1ccc(NC(=O)CN=C2NS(=O)(=O)C(c3ccc(CC)cc3)=C2C)cc1 | 57.7* | 1.2 | 23.1
CNc1cc(C)nc(C2COCCN2C(=O)c2noc3c2CCCC3)n1 (configuration not stated) | 4.9 | 5.5 | 9.6
NC(=O)C[n+]1ccn2c(Nc3ccccc3)c(-c3ccccc3O)nc2c1 | 16.3 | 72.5* | -65.3
O=C(CSc1ncnc2c1nnn2Cc1ccccc1F)NCc1ccc2c(c1)OCO2 | 7.3 | -28.6 | 21.2
O=C(CSc1c(-c2ccccc2)[nH]c2ccccc12)N1CCOCC1 | -4.7 | -48.5 | 6.3
SMILES | USP17 inh | USP8 inh | USP30 inh
Cc1ccc(NC(=O)CNc2nc(Nc3ccccc3)nc(Nc3ccccc3)n2)cc1 | 6.9 | -3.9 | 0.8
O=C(O)c1cccc(NC(=O)C2c3ccccc3Oc3ccccc32)c1 | -0.6 | -15.0 | -12.3
Cc1cc(C)c(NC(=O)Cc2sc(Nc3ccc(C)c(C)c3)nc2O)c(C)c1 | 3.1 | 67.3* | -2.8
O=C(/C=C/c1ccc(OCc2ccc(Cl)cc2Cl)cc1)N1CCN(Cc2ccccc2)CC1 | 0.0 | 1.4 | 16.2
Cc1cnc(-c2cnc(CC3CCCN(S(=O)(=O)N(C)C)C3)cn2)[nH]1 (configuration not stated) | -29.0 | -75.6 | -24.9
COc1ccc(NC(=O)c2ccco2)cc1NC(=O)c1ccc(F)cc1 | -8.7 | 0.0 | -4.5
O=C(Cn1c(NCc2ccccc2)nc2ccccc21)NCC(F)(F)F | 45.4* | 18.2 | 52.3*
COCCn1c(SC(C(=O)Nc2cc(C)ccc2OC)c2ccccc2)nnc1-c1ccc(Cl)cc1 (configuration not stated) | -0.2 | 14.0 | 27.8
Cc1ccc(C)c(NC(=O)COC(=O)c2sc3cc(F)ccc3c2Cl)c1 | 10.1 | 20.6 | 19.3
CC(Sc1ncnc2nc[nH]c12)C(=O)Nc1ccc(Br)cc1F (configuration not stated) | 16.1 | 73.6* | 27.2
CN(C)C(=O)c1ccc(Nc2nc(-c3cccnc3)nc3ccccc23)cc1 | 37.1* | -19.0 | -49.7
Cc1cccc(C(=O)Nc2nc3c(s2)CCC3)c1 | -0.1 | 5.1 | 13.3
Cc1ccccc1-c1nc(-c2cccc(C(=O)N3CCCC3)c2)no1 | 13.9 | 9.1 | 35.7*
CC(=O)c1ccc(NS(=O)(=O)c2cc(C)cc3c2OCCN3C)cc1 | -10.1 | -1.6 | -5.8
O=C(CCCc1ccccc1)Nc1nnc(C2CC(=O)N(c3ccc(Cl)cc3)C2)s1 (configuration not stated) | 1.0 | 0.1 | 7.8
CC(=O)Nc1ccc(S(=O)(=O)N2CCC(CC(=O)NCc3ccc(F)cc3)CC2)cc1 | 9.4 | 1.2 | 21.5
Cc1ccc(-c2nonc2NC(=O)Cc2ccccc2)cc1 | 7.0 | 5.1 | 20.7
COC(=O)c1ccccc1NC(=O)c1cc(-c2ccco2)on1 | 16.1 | 15.5 | -153.3
COCCn1ccc(-c2cc(C(=O)N3CCC(N(C)C)C3)c3ccccn23)n1 (configuration not stated) | -61.4 | -92.2 | -229.0
O=C(N[C@@H](Cc1ccccc1)C(=O)Nc1ccc2c(c1)OCCO2)c1cccnc1 | 5.8 | 7.2 | 9.1
COc1cccc(-c2noc(C3CCCN3C(=O)Nc3ccccc3C)n2)c1 (configuration not stated) | -11.7 | -9.9 | 3.0
Cc1ccc(-c2cn(CC(=O)N3CCN(c4ccccn4)CC3)c(=O)o2)cc1 | 77.0* | 29.7 | 35.5*
CC1=C(C(=O)Nc2ccc(C)cc2)C(c2ccncc2)n2c(nc3ccccc32)N1 (configuration not stated) | -7.1 | -2.2 | 0.9
Cc1ccc(NS(=O)(=O)c2cc(-c3[nH]ncc3C(=O)N3CCCCC3)oc2C)cc1 | -14.2 | -10.5 | -27.7
C=C1CCC2[C@](C)(CCC[C@]2(C)C(=O)OC)[C@H]1CCc1ccoc1CNC(C)C (some centres not stated) | 18.4 | 10.8 | 23.9
SMILES | USP17 inh | USP8 inh | USP30 inh
O=C(CC1C(=O)N(C2CCCC2)c2nc3ccccc3n21)Nc1cccc(F)c1 (configuration not stated) | 4.7 | 9.5 | 16.0
COc1ccc(NC(=O)CC(=O)c2ccc([N+](=O)[O-])cc2)cc1S(=O)(=O)Nc1ccc(Br)cc1 | 33.9* | 72.1* | 59.9*
CCc1ccc(N2CC(c3nnc(NC(=O)Cc4ccc(C)cc4)s3)CC2=O)cc1 (configuration not stated) | 49.6* | -70.1 | 32.7*
CC(C)[C@@H](NC(=O)C1CCN(C(=O)[C@H](N)Cc2ccccc2)CC1)C(=O)NCc1ccccc1F | 11.8 | -3.1 | 42.9*
COc1ccc(N2CCN(C(=O)c3nnn(-c4ccc(OC)cc4)n3)CC2)cc1 | 11.0 | 0.3 | 35.6*
CCc1nc(-c2cccc(NC(=O)c3ccc(C#N)cc3)c2)no1 | 0.1 | 2.3 | 0.1
O=C(Nc1ccc(S(=O)(=O)N2CCOCC2)cc1)c1oc(=O)c2ccccc2c1-c1ccccc1 | 37.2* | 12.8 | 33.9*
COc1cccc(-c2cc(C(=O)Nc3cccc(C(C)=O)c3)[nH]n2)c1 | 1.6 | -13.1 | -63.8
Cc1ccc(C)c(N(C(C)C(=O)NCc2ccncc2)S(C)(=O)=O)c1 (configuration not stated) | 35.3* | 18.2 | 35.1*
